Results: PubChem BioAssay (NCI)
This is part of a sample that, as a whole, favours compounds with a hit. Of some 83,000 tested, about 20% had one in any assay.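 Testing used 96-well plates and a 48-hour single-concentration exposure. Example: -40 means 40% of the starting cells died.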 A number with no mark means an inactive call. Activity calls are given as the source filed them. The calls were made as follows: active = growth percent below 10; inactive = the rest.

Experiments:
Experiment in all cases: NCI-60 one-dose screen, 48 h (100 = growth as untreated, 0 = no growth, -100 = all killed)
Details in all cases: 10 µM unless noted
HCT-15 colon = system: HCT-15 colon
HT29 colon = system: HT29 colon
SNB-75 CNS = system: SNB-75 CNS
SNB-19 CNS = system: SNB-19 CNS
U251 CNS = system: U251 CNS
PC-3 prostate = system: PC-3 prostate
SK-MEL-5 melanoma = system: SK-MEL-5 melanoma
UACC-62 melanoma = system: UACC-62 melanoma
LOX IMVI melanoma = system: LOX IMVI melanoma
SK-MEL-28 melanoma = system: SK-MEL-28 melanoma
SK-MEL-2 melanoma = system: SK-MEL-2 melanoma
EKVX NSCLC = system: EKVX NSCLC
SN12C renal = system: SN12C renal
UO-31 renal = system: UO-31 renal
TK-10 renal = system: TK-10 renal
ACHN renal = system: ACHN renal
CAKI-1 renal = system: CAKI-1 renal
A498 renal = system: A498 renal
CCRF-CEM leukemia = system: CCRF-CEM leukemia
MOLT-4 leukemia = system: MOLT-4 leukemia

Question: How did the growth (HCT-15 colon) turn out when `O=C1/C(=C/c2ccc(F)cc2)COc2ccc(O)c(O)c21` was run?
Answer: -27.7% (active)

Question: And the growth (HT29 colon)?
Answer: 13.5%

Question: And the growth (SNB-75 CNS)?
Answer: 26.9%

Question: And the growth (SNB-19 CNS)?
Answer: 33.4%

Question: What about the growth (U251 CNS) of the same compound?
Answer: 1.66% (active)

Question: What about the growth (PC-3 prostate) of the same compound?
Answer: -0.716% (active)

Question: What about the growth (SK-MEL-5 melanoma) of the same compound?
Answer: 56.3%

Question: What about the growth (UACC-62 melanoma) of the same compound?
Answer: 7.26% (active)

Question: And the growth (LOX IMVI melanoma)?
Answer: -85.2% (active)

Question: And the growth (SK-MEL-28 melanoma)?
Answer: 44.1%

Question: And the growth (SK-MEL-2 melanoma)?
Answer: 74.8%

Question: And the growth (EKVX NSCLC)?
Answer: 51.4%

Question: What about the growth (SN12C renal) of the same compound?
Answer: -49.9% (active)

Question: And the growth (UO-31 renal)?
Answer: -96.9% (active)

Question: And the growth (TK-10 renal)?
Answer: 17.8%

Question: And the growth (ACHN renal)?
Answer: -67.1% (active)

Question: And the growth (CAKI-1 renal)?
Answer: 9.04% (active)

Question: And the growth (A498 renal)?
Answer: 105%

Question: What about the growth (CCRF-CEM leukemia) of the same compound?
Answer: 3.39% (active)

Question: What about the growth (MOLT-4 leukemia) of the same compound?
Answer: 4.21% (active)

Question: `CCn1c(SCC(=O)c2ccc(Br)cc2)nnc1-c1ccncc1` was tested. Which growth (HCT-15 colon) did it give?
Answer: 106%

Question: What about the growth (HT29 colon) of the same compound?
Answer: 107%

Question: And the growth (SNB-75 CNS)?
Answer: 81.7%

Question: And the growth (SNB-19 CNS)?
Answer: 99.2%

Question: What about the growth (U251 CNS) of the same compound?
Answer: 99.6%

Question: What about the growth (PC-3 prostate) of the same compound?
Answer: 102%

Question: And the growth (SK-MEL-5 melanoma)?
Answer: 98.9%

Question: What about the growth (UACC-62 melanoma) of the same compound?
Answer: 96.8%

Question: What about the growth (LOX IMVI melanoma) of the same compound?
Answer: 101%

Question: And the growth (SK-MEL-28 melanoma)?
Answer: 109%

Question: What about the growth (SK-MEL-2 melanoma) of the same compound?
Answer: 104%

Question: And the growth (EKVX NSCLC)?
Answer: 102%

Question: What about the growth (SN12C renal) of the same compound?
Answer: 107%

Question: What about the growth (UO-31 renal) of the same compound?
Answer: 91.4%

Question: And the growth (TK-10 renal)?
Answer: 116%

Question: What about the growth (ACHN renal) of the same compound?
Answer: 109%

Question: What about the growth (CAKI-1 renal) of the same compound?
Answer: 95.6%

Question: And the growth (A498 renal)?
Answer: 91.1%

Question: What about the growth (CCRF-CEM leukemia) of the same compound?
Answer: 108%

Question: And the growth (MOLT-4 leukemia)?
Answer: 101%

Question: What does the source list for `CNc1nc(S(=O)c2ccc(C#N)cc2)nc2ccccc12` (stereo not given)?
Answer: growth (HCT-15 colon): 81%; growth (HT29 colon): 81.8%; growth (SNB-75 CNS): 60.5%; growth (SNB-19 CNS): 90.8%; growth (U251 CNS): 83.1%; growth (PC-3 prostate): 89.2%; growth (SK-MEL-5 melanoma): 83.6%; growth (UACC-62 melanoma): 81%; growth (LOX IMVI melanoma): 76.5%; growth (SK-MEL-28 melanoma): 94.4%; growth (SK-MEL-2 melanoma): 105%; growth (EKVX NSCLC): 82.2%; growth (SN12C renal): 68.9%; growth (UO-31 renal): 60.2%; growth (TK-10 renal): 109%; growth (ACHN renal): 41.8%; growth (CAKI-1 renal): 39.9%; growth (A498 renal): 86%; growth (CCRF-CEM leukemia): 32.2%; growth (MOLT-4 leukemia): 68.6%

Question: Which results are given for `O=C(Nc1cc(Cl)ccc1O)c1ccc(Nc2ccnc(C(F)(F)F)c2)cc1`?
Answer: growth (HCT-15 colon): 30.9%; growth (HT29 colon): 95.5%; growth (SNB-75 CNS): 69.2%; growth (SNB-19 CNS): 24.6%; growth (U251 CNS): 31.7%; growth (PC-3 prostate): 14.7%; growth (SK-MEL-5 melanoma): 47.1%; growth (UACC-62 melanoma): 27.7%; growth (LOX IMVI melanoma): 27.8%; growth (SK-MEL-28 melanoma): 83.6%; growth (SK-MEL-2 melanoma): 41.4%; growth (EKVX NSCLC): 71.2%; growth (SN12C renal): 35.6%; growth (UO-31 renal): 12.6%; growth (TK-10 renal): 79%; growth (ACHN renal): 23.7%; growth (CAKI-1 renal): 58.7%; growth (A498 renal): 35.8%; growth (CCRF-CEM leukemia): 2.44% (active); growth (MOLT-4 leukemia): 19.2%

Question: With `O=C(O)c1[nH]c(=O)[nH]c(=O)c1[N+](=O)[O-]` as the compound, how does the growth (HCT-15 colon) read?
Answer: 98.8%

Question: What about the growth (HT29 colon) of the same compound?
Answer: 129%

Question: And the growth (SNB-75 CNS)?
Answer: 93.4%

Question: What about the growth (SNB-19 CNS) of the same compound?
Answer: 110%

Question: What about the growth (U251 CNS) of the same compound?
Answer: 104%

Question: And the growth (PC-3 prostate)?
Answer: 96.7%

Question: And the growth (SK-MEL-5 melanoma)?
Answer: 110%

Question: And the growth (UACC-62 melanoma)?
Answer: 106%

Question: And the growth (LOX IMVI melanoma)?
Answer: 105%

Question: And the growth (SK-MEL-28 melanoma)?
Answer: 121%

Question: What about the growth (SK-MEL-2 melanoma) of the same compound?
Answer: 158%

Question: And the growth (EKVX NSCLC)?
Answer: 119%

Question: And the growth (SN12C renal)?
Answer: 108%

Question: And the growth (UO-31 renal)?
Answer: 96.3%

Question: What about the growth (TK-10 renal) of the same compound?
Answer: 119%

Question: What about the growth (ACHN renal) of the same compound?
Answer: 102%

Question: And the growth (CAKI-1 renal)?
Answer: 95.2%

Question: What about the growth (A498 renal) of the same compound?
Answer: 118%

Question: What about the growth (CCRF-CEM leukemia) of the same compound?
Answer: 113%

Question: And the growth (MOLT-4 leukemia)?
Answer: 77.4%

Question: What does the source list for `CC1(C)c2[nH]c3ccccc3c2C[C@]2(C)[C@H]3CC=C4[C@@H]5C[C@@](C)(C(N)=O)CC[C@]5(C)CC[C@@]4(C)[C@]3(C)CC[C@@H]12`?
Answer: growth (HCT-15 colon): 50.9%; growth (HT29 colon): 62.7%; growth (SNB-75 CNS): 101%; growth (SNB-19 CNS): 62.2%; growth (U251 CNS): 69.2%; growth (PC-3 prostate): 50.6%; growth (SK-MEL-5 melanoma): 19.8%; growth (UACC-62 melanoma): 59.2%; growth (LOX IMVI melanoma): 56.8%; growth (SK-MEL-28 melanoma): 77.4%; growth (SK-MEL-2 melanoma): 80.3%; growth (EKVX NSCLC): 31.9%; growth (SN12C renal): 61.8%; growth (UO-31 renal): 47.3%; growth (TK-10 renal): 84.2%; growth (ACHN renal): 45.7%; growth (CAKI-1 renal): 57.7%; growth (A498 renal): 67.9%; growth (CCRF-CEM leukemia): 54.7%; growth (MOLT-4 leukemia): 51.2%

Question: Which results are given for `CCN(CC)CCOc1ccc(C(=C(C)c2ccc(Cl)cc2)c2ccc(OCCN(CC)CC)cc2)cc1`?
Answer: growth (HCT-15 colon): -76.9% (active); growth (HT29 colon): -74.8% (active); growth (SNB-75 CNS): -92.6% (active); growth (SNB-19 CNS): -81.8% (active); growth (U251 CNS): -81.6% (active); growth (PC-3 prostate): -59.3% (active); growth (SK-MEL-5 melanoma): -98% (active); growth (UACC-62 melanoma): -78.1% (active); growth (LOX IMVI melanoma): -88.5% (active); growth (SK-MEL-28 melanoma): -88.5% (active); growth (SK-MEL-2 melanoma): -60.2% (active); growth (EKVX NSCLC): 26.1%; growth (SN12C renal): -83.7% (active); growth (UO-31 renal): -92.8% (active); growth (TK-10 renal): -87.2% (active); growth (ACHN renal): -88.3% (active); growth (CAKI-1 renal): -95.7% (active); growth (A498 renal): 7.66% (active); growth (CCRF-CEM leukemia): -62.8% (active); growth (MOLT-4 leukemia): -64.2% (active)

Question: For `Cc1ccc(CNc2ccc(Cl)cc2NCc2ccc(C)c(O)c2)cc1O`, which growth (HCT-15 colon) is on record?
Answer: 7.28% (active)

Question: And the growth (HT29 colon)?
Answer: 49.1%

Question: What about the growth (SNB-75 CNS) of the same compound?
Answer: 41.1%

Question: And the growth (SNB-19 CNS)?
Answer: 29.5%

Question: And the growth (U251 CNS)?
Answer: 21.9%

Question: What about the growth (PC-3 prostate) of the same compound?
Answer: 7.21% (active)

Question: What about the growth (SK-MEL-5 melanoma) of the same compound?
Answer: 32.7%

Question: What about the growth (UACC-62 melanoma) of the same compound?
Answer: 38.6%

Question: And the growth (LOX IMVI melanoma)?
Answer: 2.86% (active)

Question: And the growth (SK-MEL-28 melanoma)?
Answer: 31.9%

Question: What about the growth (SK-MEL-2 melanoma) of the same compound?
Answer: 33.3%

Question: And the growth (EKVX NSCLC)?
Answer: 80.2%

Question: And the growth (SN12C renal)?
Answer: -27.8% (active)

Question: What about the growth (UO-31 renal) of the same compound?
Answer: 11.9%

Question: What about the growth (TK-10 renal) of the same compound?
Answer: 52.3%

Question: What about the growth (ACHN renal) of the same compound?
Answer: 0.115% (active)

Question: What about the growth (CAKI-1 renal) of the same compound?
Answer: 37.4%

Question: What about the growth (A498 renal) of the same compound?
Answer: 82.2%

Question: And the growth (CCRF-CEM leukemia)?
Answer: 9.13% (active)

Question: What about the growth (MOLT-4 leukemia) of the same compound?
Answer: -10.5% (active)
